Assay results from PubChem BioAssay AID1159580 (chemical genetic matrix, 2015).
About 2,000 (36%) of roughly 5,500 compounds were called active. About 18% were inconclusive and are not listed. Some of the results follow. Values without a mark were called inactive. Cut-off read from the data, not from the text of the source: active = normalized growth mostly below about 0.91 (no sharp cut-off); inconclusive = no clear call, values can overlap the other calls; inactive = mostly above about 0.92.

Experiment: chemical genetic growth profiling, strain panel (AID 1159580);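 note: tested at 20 µM; growth read once vehicle control cultures reached saturation at 30 °C; 1 = growth at the plate median or of vehicle wells; lower values mean less growth of the strain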
Settings: growth OD

Compound: COC(=O)NC(=S)Nc1ccccc1NC(=S)NC(=O)OC
- normalized growth (S. cerevisiae deletion strains, locus YJR075W, strain HOC1, hits give low values): 1.01
- normalized growth (S. cerevisiae deletion strains, locus YKL009W, strain mrt4, hits give low values): 0.995
- normalized growth (S. cerevisiae deletion strains, locus YKL068W, hits give low values): 0.996
- normalized growth (S. cerevisiae deletion strains, locus YKL085W, strain MDH1 (second series), hits give low values): 1
- normalized growth (S. cerevisiae deletion strains, locus YKL085W, strain MDH1, hits give low values): 1
- normalized growth (S. cerevisiae deletion strains, locus YKL160W, strain elf1, hits give low values): 0.952
- normalized growth (S. cerevisiae deletion strains, locus YKL190W, strain CNB1, hits give low values): 1.01
- normalized growth (S. cerevisiae deletion strains, locus YKR001C, strain vps1, hits give low values): 0.991
- normalized growth (S. cerevisiae deletion strains, locus YKR026C, strain gcn3, hits give low values): 0.974
- normalized growth (S. cerevisiae deletion strains, locus YKR091W, strain srl3, hits give low values): 0.97
- normalized growth (S. cerevisiae deletion strains, locus YLL001W, strain dnm1, hits give low values): 0.972
- normalized growth (S. cerevisiae deletion strains, locus YLL026W, hits give low values): 0.981
- normalized growth (S. cerevisiae deletion strains, locus YLL041C, strain sdh2, hits give low values): 0.978
- normalized growth (S. cerevisiae deletion strains, locus YLR027C, strain aat2, hits give low values): 0.975
- normalized growth (S. cerevisiae deletion strains, locus YLR039C, strain RIC1, hits give low values): 1.02
- normalized growth (S. cerevisiae deletion strains, locus YLR058C, strain SHM2, hits give low values): 1
- normalized growth (S. cerevisiae deletion strains, locus YLR102C, strain apc9, hits give low values): 1.01
- normalized growth (S. cerevisiae deletion strains, locus YLR113W, strain HOG1, hits give low values): 0.983
- normalized growth (S. cerevisiae deletion strains, locus YLR221C, strain rsa3, hits give low values): 0.974
- normalized growth (S. cerevisiae deletion strains, locus YLR258W, strain gsy2, hits give low values): 0.985
- normalized growth (S. cerevisiae deletion strains, locus YLR262C, strain YPT6 (second series), hits give low values): 0.987
- normalized growth (S. cerevisiae deletion strains, locus YLR262C, strain YPT6, hits give low values): 0.989
- normalized growth (S. cerevisiae deletion strains, locus YLR268W, strain sec22, hits give low values): 1.07
- normalized growth (S. cerevisiae deletion strains, locus YLR320W, strain mms22, hits give low values): 0.856 (active)
- normalized growth (S. cerevisiae deletion strains, locus YLR330W, strain CHS5, hits give low values): 1
- normalized growth (S. cerevisiae deletion strains, locus YLR342W, strain FKS1 (second series), hits give low values): 0.988
- normalized growth (S. cerevisiae deletion strains, locus YLR342W, strain FKS1, hits give low values): 0.97
- normalized growth (S. cerevisiae deletion strains, locus YLR357W, strain rsc2, hits give low values): 0.92
- normalized growth (S. cerevisiae deletion strains, locus YLR370C, strain arc18, hits give low values): 0.98
- normalized growth (S. cerevisiae deletion strains, locus YLR371W, strain rom2, hits give low values): 1.02
- normalized growth (S. cerevisiae deletion strains, locus YLR384C, strain iki3, hits give low values): 0.964
- normalized growth (S. cerevisiae deletion strains, locus YLR418C, strain cdc73, hits give low values): 0.972
- normalized growth (S. cerevisiae deletion strains, locus YML016C, strain PPZ1, hits give low values): 1
- normalized growth (S. cerevisiae deletion strains, locus YML032C, strain rad52, hits give low values): 1.05
- normalized growth (S. cerevisiae deletion strains, locus YML120C, strain ndi1, hits give low values): 0.97
- normalized growth (S. cerevisiae deletion strains, locus YML124C, strain tub3, hits give low values): 1
- normalized growth (S. cerevisiae deletion strains, locus YMR058W, strain fet3, hits give low values): 0.957
- normalized growth (S. cerevisiae deletion strains, locus YMR078C, strain ctf18, hits give low values): 1.02
- normalized growth (S. cerevisiae deletion strains, locus YMR125W, strain sto1, hits give low values): 0.974
- normalized growth (S. cerevisiae deletion strains, locus YMR129W, hits give low values): 0.98
- normalized growth (S. cerevisiae deletion strains, locus YMR205C, strain PFK2, hits give low values): 0.97
- normalized growth (S. cerevisiae deletion strains, locus YMR223W, strain ubp8, hits give low values): 0.978
- normalized growth (S. cerevisiae deletion strains, locus YMR231W, strain pep5, hits give low values): 0.993
- normalized growth (S. cerevisiae deletion strains, locus YMR263W, strain SAP30, hits give low values): 1.02
- normalized growth (S. cerevisiae deletion strains, locus YMR307W, strain GAS1, hits give low values): 0.983
- normalized growth (S. cerevisiae deletion strains, locus YNL067W, strain RPL9B, hits give low values): 1.02
- normalized growth (S. cerevisiae deletion strains, locus YNL071W, strain lat1, hits give low values): 0.772 (active)
- normalized growth (S. cerevisiae deletion strains, locus YNL128W, strain TEP1, hits give low values): 1.01
- normalized growth (S. cerevisiae deletion strains, locus YNL153C, strain GIM3, hits give low values): 0.99
- normalized growth (S. cerevisiae deletion strains, locus YNL183C, strain NPR1, hits give low values): 0.902
- normalized growth (S. cerevisiae deletion strains, locus YNL209W, strain ssb2, hits give low values): 1.01
- normalized growth (S. cerevisiae deletion strains, locus YNL233W, strain BNI4, hits give low values): 1.03
- normalized growth (S. cerevisiae deletion strains, locus YNL248C, strain rpa49, hits give low values): 0.93
- normalized growth (S. cerevisiae deletion strains, locus YNL250W, strain rad50, hits give low values): 0.989
- normalized growth (S. cerevisiae deletion strains, locus YNL271C, strain bni1, hits give low values): 1.01
- normalized growth (S. cerevisiae deletion strains, locus YNL298W, strain CLA4, hits give low values): 0.978
- normalized growth (S. cerevisiae deletion strains, locus YNL307C, strain MCK1, hits give low values): 0.986
- normalized growth (S. cerevisiae deletion strains, locus YNL322C, strain KRE1 (second series), hits give low values): 0.985
- normalized growth (S. cerevisiae deletion strains, locus YNL322C, strain KRE1, hits give low values): 0.998
- normalized growth (S. cerevisiae deletion strains, locus YNR049C, strain mso1, hits give low values): 0.99
- normalized growth (S. cerevisiae deletion strains, locus YNR052C, strain pop2, hits give low values): 1.01
- normalized growth (S. cerevisiae deletion strains, locus YOL006C, strain TOP1, hits give low values): 1.09
- normalized growth (S. cerevisiae deletion strains, locus YOL012C, strain htz1): 1.25
- normalized growth (S. cerevisiae deletion strains, locus YOL147C, strain pex11, hits give low values): 1.01
- normalized growth (S. cerevisiae deletion strains, locus YOR001W, strain rrp6, hits give low values): 0.986
- normalized growth (S. cerevisiae deletion strains, locus YOR061W, strain CKA2, hits give low values): 1.01
- normalized growth (S. cerevisiae deletion strains, locus YOR069W, strain VPS5, hits give low values): 1.01
- normalized growth (S. cerevisiae deletion strains, locus YOR070C, strain gyp1, hits give low values): 0.985
- normalized growth (S. cerevisiae deletion strains, locus YOR080W, strain dia2, hits give low values): 1.01
- normalized growth (S. cerevisiae deletion strains, locus YOR083W, strain WHI5, hits give low values): 0.97
- normalized growth (S. cerevisiae deletion strains, locus YOR106W, strain vam3, hits give low values): 0.887
- normalized growth (S. cerevisiae deletion strains, locus YOR136W, strain idh2, hits give low values): 0.999
- normalized growth (S. cerevisiae deletion strains, locus YOR144C, strain elg1, hits give low values): 1.01
- normalized growth (S. cerevisiae deletion strains, locus YOR184W, strain ser1, hits give low values): 1.01
- normalized growth (S. cerevisiae deletion strains, locus YOR231W, strain MKK1, hits give low values): 0.986
- normalized growth (S. cerevisiae deletion strains, locus YOR265W, strain rbl2, hits give low values): 1
- normalized growth (S. cerevisiae deletion strains, locus YOR270C, strain vph1, hits give low values): 0.858
- normalized growth (S. cerevisiae deletion strains, locus YOR290C, strain snf2, hits give low values): 0.959
- normalized growth (S. cerevisiae deletion strains, locus YOR316C, strain cot1, hits give low values): 1.01
- normalized growth (S. cerevisiae deletion strains, locus YPL051W, strain arl3, hits give low values): 0.957
- normalized growth (S. cerevisiae deletion strains, locus YPL055C, strain LGE1, hits give low values): 0.98
- normalized growth (S. cerevisiae deletion strains, locus YPL078C, strain atp4, hits give low values): 0.989
- normalized growth (S. cerevisiae deletion strains, locus YPL106C, strain sse1, hits give low values): 0.998
- normalized growth (S. cerevisiae deletion strains, locus YPL240C, strain hsp82, hits give low values): 1
- normalized growth (S. cerevisiae deletion strains, locus YPL241C, strain CIN2, hits give low values): 1.01
- normalized growth (S. cerevisiae deletion strains, locus YPL256C, strain CLN2, hits give low values): 1.01
- normalized growth (S. cerevisiae deletion strains, locus YPR119W, strain clb2, hits give low values): 1.02
- normalized growth (S. cerevisiae deletion strains, locus YPR141C, strain kar3, hits give low values): 0.994
- normalized growth (S. cerevisiae deletion strains, locus YPR163C, strain tif3, hits give low values): 1.03
- normalized growth (S. cerevisiae deletion strains, locus YPR167C, strain met16, hits give low values): 1.01
- normalized growth (S. cerevisiae deletion strains, strain wtn01, hits give low values): 1.02
- normalized growth (S. cerevisiae strains, strain wild type, hits give low values): 0.996
